In the library only some 21% were active in any assay of this set; here they are far more common.
Shiga inhibitor: Shiga toxin inhibition | Vero cells, Shiga toxin protein synthesis inhibition reporter | inhibition, % at 38.7 µM | 9.2% of 290,000 active | AID 2315; in the data active = inhibition mostly above about 28%, no sharp cut-off; inactive = mostly below about 43%; note: 0% is about no effect
CHX counter: counter-screen for Shiga toxin inhibitors: cycloheximide protein synthesis inhibition; max response, %; AID 2314; cell reporter, cycloheximide protein synthesis inhibition counterscreen; 12% of 300,000 active; in the data active = max response mostly above about 13%, no sharp cut-off; inactive = mostly below about 14%; note: read at 38.3 µM for the half of the compounds with a filed dose; 0% is about no effect
Pf growth 48h: inhibits P. falciparum growth in the first generation, 48 h; P. falciparum luciferase growth in erythrocytes, 48 h; 5.9% of 310,000 active; Potency, µM (doses to about 28.7 µM), for the others: at the top dose activity change, negative = inhibition, actives largely listed as inhibitors; note: potency is the fitted concentration of half-maximal effect; % is set by controls: 0 for no effect and ±100 for the full control effect
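Erythrocytes infected with P. falciparum carrying an integrated firefly luciferase reporter (2% hematocrit, 0.1% parasitemia final) were exposed to compounds in RPMI 1640 with 0.5% Albumax at 37 C, 5% CO2. Growth inhibition was scored as reduced luminescence.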
Pf growth 96h: inhibits malaria parasite growth, 96 h; P. falciparum luciferase reporter growth, 96 h; Potency, µM (titrated, usually from 28.7 µM), for the others: at the highest dose activity change, negative = inhibition, usual class: inhibitors; 6.9% of 320,000 active; note: potency is the fitted concentration of half-maximal effect; % is set by controls: 0 for no effect and ±100 for the full control effect
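P. falciparum expressing integrated firefly luciferase, in erythrocytes at 2% hematocrit, 0.05% parasitemia, incubated with compounds 96 h at 37 C, 5% CO2. Growth inhibition read as loss of luminescence; two-generation exposure targets delayed-death apicoplast inhibitors.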
Sm TGR inh: blocks Schistosoma mansoni thioredoxin glutathione reductase; purified TGR, DTNB reduction, TNB absorbance 405 nm; Q962Y6; Potency, µM (series often up to 114 µM), for inactives: at the highest dose activity change, negative = inhibition, hits mostly inhibitors; 3% of 360,000 active; note: potency is the fitted concentration of half-maximal effect; % is set by controls: 0 for no effect and ±100 for the full control effect; nearly all actives have a fitted effect of over 60% in size
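TGR 20 nM + NADPH 100 uM (dispensed conc.), cpd preinc 15 min RT; start with NADPH (500 uM addition) then DTNB (15 mM addition). Kinetic TNB absorbance, 405 nm filter. Four-parameter Hill fit across titration.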
NS1 function inh: blocks influenza NS1 protein function; Potency, µM (titrated, usually from 46.1 µM), for inactives: top-dose activity, positive = more growth; 0.4% of 270,000 active; AID 2326; calls by dose curve; note: potency is the fitted concentration of half-maximal effect; actives are rising curves; nearly all actives have a fitted effect of over 50% in size
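Recovery from NS1-induced slow growth read by OD600 in budding yeast switched to galactose assay medium (pH 6.0, -URA) at 1:100 dilution. Compound 23 nl per well; the matching strain lacking NS1 serves as control.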
Starred values were filed as active, the others as inactive; ? = inconclusive; nt = no result shown; [ ] = remark or other dose. Unless noted, calls come from the whole dose curve; as a rule, active = well fitted curve in the direction sought with a large enough effect; inconclusive = small, poorly fitted or top-dose-only effect, or another doubt; inactive = no such curve, though single readings can be large; an effect the other way counts as inactive or inconclusive.

SMILES | Shiga inhibitor | CHX counter | Pf growth 48h | Pf growth 96h | Sm TGR inh | NS1 function inh
CCCN(CC(=O)Nc1ccccc1C)C(=O)c1ccc(N2CCCC2)c([N+](=O)[O-])c1 | nt | nt | -19.9% | ? | -2.5% | nt
Clc1ccc(-c2nnnn2-c2ccc(Cl)c(Cl)c2)cc1Cl | -22.5 | 6.2 | nt | ? | 4.7% | -84.2%
CSc1ccc(/C=N/NC(=O)c2ccccc2Cl)cc1 | 91.3* | 31.8* | -17.8% | -65.5%[5.75 µM] | -2.9% | -8.4%
C1CCC(CNc2c3c(nc4nnnn24)CCCC3)CC1 | 0.6 | -3.8 | ? | 13.1µM* | ? | 4.0%
CC(=O)c1ccc(NC(=O)CC2Nc3cccc4cccc(c34)NC2=O)cc1 (centres undefined) | 2.0 | 7.1 | ? | ? | 17.8µM* | 11.0%
Cn1c(CO)cnc1S(=O)(=O)Cc1ccc(Cl)cc1 | -14.0 | 1.2 | 0.3% | 6.6% | 0.0% | -0.1%
O=C(Nc1cc(C(F)(F)F)ccc1N1CCOCC1)c1ccc(Cl)nc1 | -18.2 | -2.2 | 9.28µM* | nt | -0.9% | 7.4%
CC1CCN(c2ccc(C(F)(F)F)cc2N)CC1 | 34.0 | 17.4* | 19.5% | -3.2% | -4.6% | nt
c1ccc2[nH]c(NCCCc3cnc[nH]3)nc2c1 | -8.9 | 13.3 | nt | nt | nt | nt
CCc1ccc(C(=O)NNC(=O)OC)cc1 | 26.2 | 3.0 | ? | ? | -5.1% | nt
C[n+]1ccccc1N1CCN(c2ccccc2Cl)CC1 | -2.8 | -1.9 | 4.65µM* | ? | -8.7% | -3.3%
COC(=O)C1CCN(C(=O)/C(C)=C\c2ccccc2)CC1 | -5.0 | 0.9 | 23.1% | 36.8% | 1.8% | 15.6%
O=c1cc(CN2CCN(Cc3ccccc3)CC2)c2cc(O)ccc2o1 | 14.4 | 0.7 | -23.6% | ? | -15.4% | 1.2%
Cc1cc(NC(=O)Cc2ccccc2C)no1 | -1.0 | -2.9 | 25.1% | 81.2% | 14.8% | -6.5%
O=C(NC1CC1)C1CCN(c2ccc(S(=O)(=O)N3CCOCC3)cc2)CC1 | 1.2 | -1.2 | 4.15µM* | -4.8% | 5.5% | 4.7%
Fc1ccc(NC(=S)NCc2cccnc2)cc1 | -2.6 | -1.1 | -8.0% | 10.3% | nt | 7.7%
CCc1noc(-c2ccc(N3CCCCC3)c([N+](=O)[O-])c2)n1 | nt | nt | nt | nt | -4.6% | nt
CCCc1nnc(NC(=O)C2CCCO2)s1 (centres undefined) | 52.5 | 25.2* | 29.7% | 15.2% | -3.3% | 2.0%
C/C(=N\NC(=O)c1ccc(N)cc1)C1CC1 | 38.6* | 40.1* | 8.2% | 27.3% | -0.9% | 5.3%
O=C1NC(=O)/C(=C/c2ccc(-c3cccc([N+](=O)[O-])c3)o2)S1 | -5.0 | -3.2 | 12.6% | ? | 0.0% | 3.4%
COc1ccc(C(CNC(=O)c2ccc(-c3cccc(C(F)(F)F)c3)o2)N2CCOCC2)cc1 (centres undefined) | nt | nt | 6.57µM* | 1.47µM* | ? | nt
COc1cc(NC2c3ncccc3C(=O)N2Cc2ccco2)cc(OC)c1 (centres undefined) | -1.5 | 8.9 | ? | 3.7µM* | 44.7µM* | 1.0%
Cn1c(=O)n(C)c2cc(NC(=O)c3cc4ccccc4o3)ccc21 | 88.9* | 32.8* | 7.7% | ? | 7.6% | -44.4%
CCCc1cc(C(=O)Nc2c(C)n(C)n(-c3ccccc3)c2=O)no1 | 21.7 | -3.8 | nt | 9.28µM* | -4.2% | 7.3%
O=c1c2cnn(-c3ccc(F)cc3)c2ncn1Cc1ccc(F)cc1 | -2.3 | -2.2 | 8.5% | ? | 0.7% | 7.1%
SMILES | Shiga inhibitor | CHX counter | Pf growth 48h | Pf growth 96h | Sm TGR inh | NS1 function inh
Cc1c(OCC(=O)N(C)c2ccccc2)ccc2c3c(c(=O)oc12)CCC3 | 74.5* | 23.5* | ? | ? | 4.4% | -36.7%
C#CCOCCOCCOCCNc1nc(N2CCN(C(=O)[C@H](CCC(=O)O)n3cc(C(N)Cc4ccc(O)cc4)nn3)CC2)nc(N2CCN(C(=O)[C@H](CCC(=O)O)n3cc(C(N)Cc4ccc(O)cc4)nn3)CC2)n1 (some centres undefined) | -14.4 | -2.0 | 52.8% | 82.4% | ? | 1.1%
O=C(Nc1ccc(S(=O)(=O)Nc2ncccn2)cc1)c1cccnc1 | 113.7* | 58.8* | 19.0% | -18.6% | 3.3% | 1.4%
O=C(NC1CCCCC1)c1ccccc1NC(=O)C1CC(=O)N(c2ccc(Cl)cc2)C1 (centres undefined) | 6.9 | 1.4 | 15.6% | -15.3% | -1.9% | 12.1%
CC(=O)N(c1ccccc1)C1CCCC1 | -0.4 | -2.4 | -1.4% | 0.0% | 0.1% | -0.3%
Cc1cc(C)c2c(CN3CCN(CCO)CC3)cc(=O)oc2c1 | 57.2* | 72.0* | ? | 7.5% | 8.9% | 3.6%
CCC(=Nc1ccccc1N)c1c(O)[nH]c(=O)[nH]c1=O | 98.8* | 51.8* | 81.9% | ? | ? | -7.5%
CC(C)c1ccc(NC(=O)C(c2ccccc2)N2CCN(C(=O)c3ccco3)CC2)cc1 (centres undefined) | 125.1* | 55.2* | 9.28µM* | ? | -8.7% | -73.6%
CN(C)c1cccc2c1c(NC(=O)Nc1ccccc1)nn2C | 1.2 | -1.5 | ? | 9.28µM* | ? | 0.2%
COc1ccc(CC(=O)Nc2cc(C)on2)cc1 | 16.5 | 10.1 | 12.3% | 36.8% | 5.4% | -3.7%
Cc1ccc(-c2nc(N)sc2C)cc1 | 33.1* | 14.8* | 14.6% | 57.5% | -1.5% | nt
CC(=O)c1c(C)oc2ccc(N(C(=O)Oc3ccccc3)S(=O)(=O)c3ccc(Cl)cc3)cc12 | nt | nt | nt | nt | -3.4% | nt
O=C1C2C3C=CC(C2C(=O)N1c1ccc(O)cc1)C1C2C(=O)N(c4ccc(O)cc4)C(=O)C2C31 (centres undefined) | 1.7 | -3.4 | 9.6% | 53.0% | 50.1µM* | -68.1%
C#CCOCCOCCOCCNc1nc(N2CCN(C(=O)[C@H](Cc3ccc(O)cc3)n3cc([C@@H](N)CC(C)C)nn3)CC2)nc(N2CCN(C(=O)[C@H](Cc3ccc(O)cc3)n3cc([C@@H](N)CC(C)C)nn3)CC2)n1 | -9.2 | 0.5 | 9.28µM* | ? | 17.8µM* | 9.4%
O=[N+]([O-])c1cccc(-c2csc(CS(=O)(=O)Cc3ccco3)n2)c1 | 9.7 | 15.9* | 3.3% | 15.3% | -4.0% | 0.4%
Cc1cccc(C(=O)NN2S(=O)(=O)c3ccccc3S2(=O)=O)c1 | -12.7 | -1.9 | 99.5% | -19.1% | -1.5% | nt
CSc1nc(-c2ccco2)nn1S(=O)(=O)c1ccc(C)cc1 | 28.6 | -2.4 | -5.2% | ? | -20.0% | -27.6%
COc1cc(NC(=O)CSc2nnc3ccccn23)cc(OC)c1 | nt | nt | -27.5% | ? | -3.8% | nt
CCc1ccccc1NS(=O)(=O)c1ccc(NC(=O)N2CCCC2)cc1 | nt | nt | nt | nt | 2.8% | nt
O=NN(Cc1ccc(Cl)cc1)[C@@H](C(=O)O)c1ccccc1 | nt | nt | nt | nt | nt | -5.9%
C=CCNC(=O)c1ccc2nc(-c3ccccc3)c(-c3ccccc3)nc2c1 | 16.4 | -4.6 | ? | ? | -7.5% | -16.2%
CCOc1ccc(C(=O)O/N=C(\N)c2ccccn2)cc1OCC | 84.6* | 52.2* | -97.0% | 65.5% | -22.0% | -28.4%
COc1ccccc1OCC(=O)NCC1(N(C)C)CCCCC1 | nt | nt | nt | nt | 9.5% | nt

Bioassay records deposited in PubChem by National Center for Advancing Translational Sciences (NCATS).
